# Assay results reported in PubChem BioAssay (NCI).
# About 79,000 compounds went through this panel and 15% of them were active in at least one assay; those are over-represented in the sample as a whole. Values without a mark were called inactive. Calls of active or inactive are those of the source. No stated cut-off is given here; in the data, active means growth inhibition above about 70%; inactive means the rest.
# Experiment: NCI Yeast Anticancer Drug Screen. Data for the mec2-1 strain (AID 157)
# Details: S. cerevisiae mec2-1 strain, at 50.0 µM, stronger effect = higher value
# How it was run: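 Cells of the genetically defined mec2-1 yeast strain are incubated with test compound. Inhibition of growth is calculated against vehicle-treated controls.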
row,SMILES,growth inhibition
1,C/C=C/C(=O)[O-].C/C=C/C(=O)[O-].N.N.N.N.[Co+3].[O-][Cl+3]([O-])([O-])[O-],-2.7%
2,CC1(C)C(=O)N(O)C(C)(C)N1N=O,13.4%
3,CC(=O)Oc1cccc(C#N)c1,1.25%
4,COc1cc2c(cc1O)CNCC2c1ccc(O)c(C)c1 (configuration not stated),-14.6%
5,[Se]=[Mo]=[Se],-8.3%
6,CCC(Br)(CC)C(=O)NC(N)=O,-23.8%
7,O=Cc1ccccc1.[C-]#[O+].[C-]#[O+].[C-]#[O+].[Cr],-34.2%
8,Cc1ccc(SCC(CSCCO)OCn2cnc3c2NC(N)=NC32OCCO2)cc1 (configuration not stated),2.3%
9,C1=CC2CCC1C2,3.75%
10,COc1ccc2c(c1)C1(C)CCN(C)CC(C1)C2O (configuration not stated),13.6%
11,CCOP(=O)(OCC)Oc1c(Cl)c(Cl)c(Cl)c(Cl)c1Cl,47.4%
12,CN(C)Cc1c[nH]c2ccc(F)cc12,-13.8%
13,CCCCCCCCCCOC(=O)c1ccccc1C(=O)OCCCCCCCCCC,-23.9%
14,CN(C)C(=O)Oc1ccc(Cl)cc1Cl,18.1%
15,CC(=O)OC1CCC2(C)C(CC(=O)C3C2CCC2(C)C(OC(C)=O)CCC32)C1 (configuration not stated),7.35%
16,CCOP(=O)(OCC)C(C)(C)OC(=O)NC#N,-63.5%
17,COC12C(COC(N)=O)C3=C(C(=O)C(C)=C(N4CC4)C3=O)N1CC1NC12 (configuration not stated),90.3% (active)
18,CC(C)CCC1C(=O)NC(=O)NC1=O,-6.15%
19,CC(C)(C)NCC(COc1ccc([N+](=O)[O-])cc1)OP(c1ccccc1)c1ccccc1 (configuration not stated),6.25%

row,SMILES,growth inhibition
1,Fc1ccc(N=C=S)cc1,-20.2%
2,NCCCN1CCN(c2ccccc2)CC1,-30.2%
3,[Cl][Pt]([Cl])[Cl].[NH-]C1CN2CCC1CC2 (configuration not stated),19.4%
4,CC(C)N[C@@H]1CCC[C@H]1O,-0.1%
5,CC(=O)O[C@H]1CC[C@@]2(C)[C@H](CC[C@@H]3[C@@H]2CC[C@]2(C)[C@@H](c4ccc(=O)oc4)C[C@H]4O[C@]342)C1,7.05%
6,CCCCCCCCCSCP(=O)(OCC)OCC,99.8% (active)
7,[CH3][Sn]1([CH3])[O]CC(COc2cc(Cl)c(Cl)cc2Cl)[O]1 (configuration not stated),6.65%
8,CCCC(=O)OC1C(c2ccc(=O)oc2)C2(C)CCC3C(CCC4CC(OC(C)=O)CCC43C)C23OC13 (configuration not stated),-16.9%
9,COc1ccccc1NC1=NCCS1,-12.9%
10,O=C(O)C(O)(Cl)c1cccs1 (configuration not stated),-3.35%
11,CCOP(=O)(OCC)O/N=C(/c1ccccc1)C(C)C,4.85%
12,Cc1ccc(S(=O)(=O)Nc2cc(C)cc(CCN)c2C)cc1,-11.6%
13,C[N+](C)(C)CC1CCc2ccccc2C1=O (configuration not stated),44.6%
14,CC(=O)[CH-]C(C)=O.CC(=O)[CH-]C(C)=O.CC(=O)[CH-]C(C)=O.CCC(=O)O.[Zn+2].[Zn],-9.35%
15,O=C(CCC1CCCCN1)Nc1ccc2c(c1)C(=O)c1ccc(NC(=O)CCN3CCCCC3)cc1C2=O (configuration not stated),9.2%
16,COc1ccc2c(c1)CCC1C2CCC2(C)C1CCC21CCNP(=O)(N(CCCl)CCCl)O1 (configuration not stated),31.4%
17,O=C(COc1cccc(Cl)c1Cl)Nc1ccc[n+](Cc2ccc(S(=O)(=O)F)cc2)c1,0.15%
18,Cc1ccc(C)c(C(C)NC2=NCCO2)c1 (configuration not stated),-7.95%
